Screening results (PubChem BioAssay)
DRD3 antagonist – D3 dopamine receptor (human) antagonism; P35462; D3R cells, DiscoveRx beta-arrestin luminescence, antagonist mode; stronger effect = lower value; max response, negative = inhibition, %; 2.5% of 360,000 active; in the data active = max response below about -50%; inconclusive = no clear call, values can overlap the other calls; also: % is scaled to controls: 0 for no effect and ±100 for the full control effect
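Cells expressing the human receptor were seeded at 1500 cells/well, incubated overnight at 37 degrees C in 5% CO2, then exposed to library compounds with dopamine controls for 90 minutes at 37 degrees C before luminescent detection.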
Integrin act MD – activates integrin-mediated alleviation for muscular dystrophy. AID 624291. alpha7betagal myoblasts, beta-gal FDG fluorescence, 48 h. Potency, µM (series often up to 38.3 µM), inactives show at the top dose activation, most hits filed as activators. 0.064% of 350,000 active;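 also: potency is read from the fitted curve at half-maximal effect; 100% = response of the positive control SU9516; nearly all actives have a fitted effect of over 60% in size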
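Alpha7betagal+/- myoblasts (passage 13) were plated 16-24 hr, then exposed to compounds (1:260 dilution of DMSO stock) for 48 hours at 37C. After MPER lysis, β-galactosidase reporter activity was read as FDG fluorescence (ex 480/em 540) after 30 minutes.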
MBNL1 CUG block – inhibitors of human MBNL1 binding to CUG repeat RNA; Q9NR56; TR-FRET MBNL1-His/biotin-(CUG)12 binding, 665/545 ratio; Potency, µM (top dose mostly 57.5 µM), inactives show at the highest dose activity change, negative = inhibition, most hits filed as inhibitors; 0.036% of 280,000 active; AID 2675; active = well fitted inhibition curve with a large enough effect in the signal ratio, with a control signal flat, not every such curve was filed as active; inconclusive = small, poorly fitted or top-dose-only effect, or effect the other way, or a change in a side signal; inactive = no such curve, though single readings can be large or run the other way; the % refers to the signal ratio; also: potency is read from the fitted curve at half-maximal effect; % is scaled to controls: 0 for no effect and ±100 for the full control effect
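Inhibition of protein-RNA binding appears as loss of TR-FRET between terbium anti-His antibody on MBNL1-His and streptavidin-XL665 on biotin-(CUG)12. Activity is normalized to buffer-only and uninhibited-complex controls.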
CBFb-RUNX1 inh – CBF-beta/RUNX1 interaction disruption; AlphaScreen CBFb-His/RUNX1-biotin binding, biochemical; 230,000 tested, under 10 active; AID 1477; Potency, µM (titrated, usually from 59.8 µM), for inactives: top-dose activity, negative = inhibition, actives largely listed as inhibitors; also: % of control where 0% means no effect
Target sequence (Q01196 whole entry, looked up): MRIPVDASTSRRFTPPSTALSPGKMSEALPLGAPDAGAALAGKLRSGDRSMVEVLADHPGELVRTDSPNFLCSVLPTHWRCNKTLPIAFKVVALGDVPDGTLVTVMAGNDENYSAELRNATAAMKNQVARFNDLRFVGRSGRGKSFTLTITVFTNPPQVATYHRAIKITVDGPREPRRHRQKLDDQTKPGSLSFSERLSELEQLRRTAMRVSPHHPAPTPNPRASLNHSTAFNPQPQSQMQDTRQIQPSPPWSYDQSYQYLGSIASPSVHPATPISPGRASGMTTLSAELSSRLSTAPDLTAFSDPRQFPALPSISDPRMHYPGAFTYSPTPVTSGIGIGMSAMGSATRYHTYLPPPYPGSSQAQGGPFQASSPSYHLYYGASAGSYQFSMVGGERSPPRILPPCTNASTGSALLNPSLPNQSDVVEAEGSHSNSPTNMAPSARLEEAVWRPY
Target sequence (Q13951 whole entry, looked up): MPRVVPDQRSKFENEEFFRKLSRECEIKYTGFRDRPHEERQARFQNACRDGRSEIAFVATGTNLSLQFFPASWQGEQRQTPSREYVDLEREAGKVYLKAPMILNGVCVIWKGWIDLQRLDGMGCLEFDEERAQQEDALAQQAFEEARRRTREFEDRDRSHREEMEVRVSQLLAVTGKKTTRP
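Compounds were screened at multiple concentrations against a preformed CBF-beta(His)/RUNX1(biotin) complex (30 nM of each) for 15 min at room temperature, followed by 90 min with nickel and streptavidin beads and AlphaScreen reading.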
D3 ag – activates the human D3 dopamine receptor | P35462 | D3R DiscoveRx beta-arrestin cells, luminescence, 90 min | max activation, % | 0.58% of 410,000 active | AID 652048; in the data active = max activation above about 30%; also: 0% is about no effect
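Agonist mode: compounds and dopamine controls were applied to plated cells for 90 min at 37 degrees C after an overnight attachment at 1500 cells/well. Luminescent read-out followed 30 - 60 minutes at room temperature with DiscoveRx detection reagent.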
PTHR1 ag – PTHR1 (human) receptor agonism; Q03431; HEK293 GP2 PTHR1 cells, GloSensor cAMP luminescence, 1 h; Potency, µM (doses to about 115 µM), for inactives: at the highest dose activation, actives largely listed as activators; 0.075% of 410,000 active; also: potency is read from the fitted curve at half-maximal effect; nearly all actives have a fitted effect of over 55% in size
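HEK-293-derived GP2 cells expressing PTHR1 and a GloSensor cAMP reporter, 3,000/well, plated overnight, given luciferin plus IBMX (each 0.5 mM as added) for 1 h at 37 °C, then compound for 1 h at 37 °C. Luminescence was read after 15 min at room temperature.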
An asterisk follows results filed as active; i = inactive; u = inconclusive; x = not tested or not shown; [ ] = remark or other dose. In the library only some 2.8% were active in any assay of this set; here they are far more common. Unless noted, calls follow the shape of the dose curve; as a rule, active = well fitted curve in the direction sought with a large enough effect; inconclusive = small, poorly fitted or top-dose-only effect, or another doubt; inactive = no such curve, though single readings can be large; an effect the other way counts as inactive or inconclusive.

SMILES	DRD3 antagonist	Integrin act MD	MBNL1 CUG block	CBFb-RUNX1 inh	D3 ag	PTHR1 ag
CCc1nonc1NC(=O)c1oc2c(C)c(C)ccc2c1C	-52*	-18%	11%	x	7	-2%
Cc1ccc(/C(O)=C2/C(=O)C(=O)N(CC(=O)O)C2c2ccc([N+](=O)[O-])cc2)cc1 (stereo not drawn)	-27	u	19%	x	-15	i
CCCOc1ccccc1OCC(=O)Nc1cccc(S(=O)(=O)NC2=NCCC2)c1	0	-9%	x	x	3	-3%
O=C(CCNS(=O)(=O)c1ccc2c(c1)CCN2C(=O)C1CC1)N1CCN(c2ccccc2F)CC1	x	x	x	x	-3	-14%
COC(=O)C1CCN(c2ccc([N+](=O)[O-])cc2)CC1	8	-39%	u	-10%	3	-15%
Cc1ccc2nc3n(c(=O)c2c1)-c1cc2ccccc2cc1C(=O)NC3CC(C)C (stereo not drawn)	-14	3%	x	x	2	-27%
COc1ccc(C(=O)NNC2=Nc3cccc4cccc2c34)cc1	-68*	4%	1%	-13%	-12	i
O=S(=O)(Nc1cccc2cccnc12)c1ccc(S(=O)(=O)N2CCCC2)cc1	-72*	-60%	11%	-16%	-42	-55%[57.5 µM]
CC(O)(c1ccc(F)c(F)c1)c1nc(/C=C/c2ccccc2)cs1 (stereo not drawn)	0	x	x	x	-10	-9%
COc1ccccc1NC(=O)N[C@@H](Cc1c[nH]c2ccccc12)C(=O)NN	10	4%	2%	x	-7	-2%
CN1CCN(CCOCCOc2ccc(Br)cc2Cl)CC1	-61*	-31%	-11%	x	-20	-20%
COc1cccc(C(c2nnnn2C2CCCC2)N2CCN(C/C=C/c3ccccc3)CC2)c1OC (stereo not drawn)	-96*	x	x	x	-22	-10%
O=C(NCC1CCN(Cc2cccc(Cl)c2)CC1)Nc1ccc(F)c(Cl)c1	x	x	x	x	-4	i
CCCCn1nnnc1C1(C)CCC(=O)N1CCCN1CCOCC1 (stereo not drawn)	-7	x	x	x	0	-29%
COC(=O)c1c(-c2ccc(Cl)cc2)noc1N1CCN(c2cccc(C)c2C)CC1	x	x	x	x	3	-33%
Cc1ccc(-c2nn(-c3cccc(F)c3)cc2CN2CCN(c3ccccn3)CC2)o1	-70*	5%	-3%	-20%	-3	i
CCC1CCCCN1S(=O)(=O)c1ccc(NC(=O)C2CCCO2)cc1 (stereo not drawn)	-27	-2%	1%	x	-7	-13%
CCOC(=O)C1CCCCN1S(=O)(=O)c1csc(C(N)=O)c1 (stereo not drawn)	x	x	x	x	1	i
Oc1cccc2ccc(/C=C/c3ccccc3Br)nc12	-114*	-55%	5%	x	-40	i
COc1ccc(NC(=O)c2ccc(NC(=O)CN3CCN(c4ccc(O)cc4)CC3)cc2)cc1	8	-31%	x	x	82*	-13%
CCOC(=O)CSc1ncnc2c1sc1nc(N3CCOCC3)c3c(c12)CCCC3	-4	5%	55%	0%	61*	-17%[57.5 µM]
COc1ccc(-n2nnnc2C(c2cccc(OC)c2OC)N2CCN(C/C=C/c3ccccc3)CC2)cc1 (stereo not drawn)	-86*	x	x	x	-9	-5%
COC(=O)[C@]1(C)N[C@H](CN(C)C(=O)Nc2ccc(OC)cc2)[C@@H]2C(=O)N(Cc3ccccc3)C(=O)[C@@H]21	19	16%	x	x	34*	i
CN1CCN(C2=C(Cl)C(=O)N(CCc3ccccc3)C2=O)CC1	-71*	-49%	33%	16%	-6	-5%
